PubChem BioAssay (NCI)
This is part of a sample that, as a whole, favours compounds with a hit. Of some 79,000 tested, about 15% had one in any assay. A number with no mark means an inactive call. Rule as the data show it: active = growth inhibition above about 70%; inactive = the rest.

assay: NCI Yeast Anticancer Drug Screen. Data for the sgs1 mgt1 strain (AID 161);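 also: 0% = growth of cultures given vehicle only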; conditions: S. cerevisiae sgs1 mgt1 strain, at 50.0 µM, active compounds read high
Procedure: Growth inhibition of yeast strains with defined genetic alterations is measured as a screen for potential anti-cancer activity. Selected strains with alterations in DNA damage repair or cell cycle control were exposed to compounds and growth inhibition was measured relative to vehicle treated controls. The strain used in this assay is sgs1 mgt1

**Q.** Which growth inhibition does the source give for `COC(=O)c1cccnc1` here?
**A.** -0.35%

**Q.** For `COc1cc2c(cc1O)CC[C@@H]1C2CC[C@@]2(C)C1CC[C@@H]2O` (stereo not given in full), which growth inhibition is on record?
**A.** -15.2%

**Q.** Which growth inhibition does the source give for `COc1ccc(-c2cc(-c3cc(-c4ccc(OC)cc4)nc(N)n3)nc(N)n2)cc1` here?
**A.** -20.8%

**Q.** With `COc1nc(N)nc2c1ncn2C1OC(CO)CC1O` (stereo not given) as the compound, how does the growth inhibition read?
**A.** -3.5%

**Q.** With `COc1ccc(/C=C/c2cccc[n+]2C)cc1` as the compound, how does the growth inhibition read?
**A.** -7.1%

**Q.** With `CC(C)C(C#N)(C(C)C)C(C)C` as the compound, how does the growth inhibition read?
**A.** 4%

**Q.** With `O=[N+]([O-])c1ccc(S(=O)(=O)NN=C2CCCCC2)cc1` as the compound, how does the growth inhibition read?
**A.** 8.1%

**Q.** For `Nc1ccc(C(=O)c2ccc(N)c(Br)c2)cc1Br`, which growth inhibition is on record?
**A.** 6.6%

**Q.** With `OC(c1ccccn1)C(O)c1ccccn1` (stereo not given) as the compound, how does the growth inhibition read?
**A.** -0.6%

**Q.** With `CCOC(=O)c1cc2cccc(OC)c2oc1=O` as the compound, how does the growth inhibition read?
**A.** -5.65%

**Q.** With `Clc1ccc(-c2nnc(-c3cccc4ccccc34)o2)cc1` as the compound, how does the growth inhibition read?
**A.** -29.4%

**Q.** Which growth inhibition does the source give for `CCOC(=O)Nc1nn[nH]n1` here?
**A.** 32%

**Q.** For `CCOC(=O)C(=O)C=P(c1ccccc1)(c1ccccc1)c1ccccc1`, which growth inhibition is on record?
**A.** -21.9%

**Q.** With `O=C(Cc1ccccc1)Cc1ccccc1` as the compound, how does the growth inhibition read?
**A.** -0.45%

**Q.** Which growth inhibition does the source give for `O=C(O)c1cccc([N+](=O)[O-])c1O` here?
**A.** 8.95%

**Q.** Which growth inhibition does the source give for `CC(=O)OCC(=O)[C@@]1(O)CC[C@H]2[C@@H]3CC[C@@H]4C[C@H](O)CC[C@]4(C)[C@H]3C(=O)C[C@@]21C` here?
**A.** 25.4%

**Q.** For `CN(C)CCN(Cc1ccccc1)c1ccccc1`, which growth inhibition is on record?
**A.** -13.6%

**Q.** Which growth inhibition does the source give for `COC(=O)C(C)Oc1ccc(OC#N)cc1` (stereo not given) here?
**A.** 8.9%

**Q.** For `CC(C)OC(C(=O)O)c1ccccc1` (stereo not given), which growth inhibition is on record?
**A.** -3.65%

**Q.** Which growth inhibition does the source give for `O=[N+]([O-])c1ccccc1S(=O)c1ccccc1[N+](=O)[O-]` here?
**A.** 34.3%

**Q.** With `NCC(=O)CCC(=O)O` as the compound, how does the growth inhibition read?
**A.** 0.5%

**Q.** With `c1cc[n+](C2c3ccccc3C([n+]3ccccc3)c3ccccc32)cc1` (stereo not given) as the compound, how does the growth inhibition read?
**A.** 16.9%

**Q.** Which growth inhibition does the source give for `Nc1ccc(CC(=O)O)c(N)c1` here?
**A.** -4.6%

**Q.** For `CC(C(=O)O)(C1CCCCC1)C1(O)CCCCC1` (stereo not given), which growth inhibition is on record?
**A.** 39.9%

**Q.** For `CCOC(=O)CSc1c([N+](=O)[O-])ncn1C`, which growth inhibition is on record?
**A.** 8.75%

**Q.** With `CCOC(=O)C(O)C(O)C(=O)OCC` (stereo not given) as the compound, how does the growth inhibition read?
**A.** -29.3%

**Q.** Which growth inhibition does the source give for `Cc1cc(=O)[nH]c(NN=C2CCCC2)n1` here?
**A.** -35.4%

**Q.** With `COc1ccc(-c2cc3c(nn2)-c2ccccc2C3=O)cc1` as the compound, how does the growth inhibition read?
**A.** -13%

**Q.** With `Cc1cc(C)c(N)c(S(=O)(=O)O)c1` as the compound, how does the growth inhibition read?
**A.** -24.1%

**Q.** For `Oc1ccccc1-c1nnco1`, which growth inhibition is on record?
**A.** 0.35%

**Q.** With `O=C(O)CCCc1ccccc1` as the compound, how does the growth inhibition read?
**A.** 2.05%

**Q.** Which growth inhibition does the source give for `COC(=O)c1[nH]c(=O)c(C#N)c(C(=O)OC)c1C(=O)c1ccccc1` here?
**A.** 10.5%

**Q.** Which growth inhibition does the source give for `CC1(C)S(=O)(=O)OCCOS1(=O)=O` here?
**A.** 6.75%

**Q.** Which growth inhibition does the source give for `CCCCOC(OCCCC)c1ccccc1` here?
**A.** 20.7%

**Q.** Which growth inhibition does the source give for `COc1ccccc1N=Nc1c(O)ccc2cc(S(=O)(=O)O)ccc12` here?
**A.** 6.75%

**Q.** For `O=[N+]([O-])c1ccc(-c2noc(-c3cccs3)n2)cc1`, which growth inhibition is on record?
**A.** 13.4%

**Q.** For `CCCCC/C=N/Nc1nc(C)cc(=O)[nH]1`, which growth inhibition is on record?
**A.** -8.95%

**Q.** For `COC1=CC(=O)c2nc(Cl)ccc2C1=O`, which growth inhibition is on record?
**A.** 35.2%

**Q.** For `O=C(O)CSCSCC(=O)O`, which growth inhibition is on record?
**A.** -8.8%

**Q.** For `O=c1cc2oc3cc(O)c(O)cc3c(-c3ccccc3O)c-2cc1O`, which growth inhibition is on record?
**A.** 44.9%
